Assay results published in PubChem BioAssay AID720519 (National Center for Advancing Translational Sciences (NCATS), 2013).
Inconclusive results are not listed. The call rests on the fitted dose curve; in most records, active means well fitted activation curve with a large enough effect; inconclusive means small, poorly fitted or top-dose-only effect; inactive means flat fitted curve, though single readings scatter.

Assay: qHTS for Inhibitors of Cell Surface uPA Generation: Confirmatory Assay for Cherry-picked Compounds; further: 0% is about no effect
Details: cell surface uPA activity generation, qHTS confirmation; series mostly up to 115 µM; inhibition: at the top concentration
Method in brief: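 RAW 264.7 cells at 4000/well, incubated overnight, then treated with compounds. After 24 h at 37 C, viability was read by ATPlite luminescence. An increase in signal indicates blocked uPA-dependent LF entry.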

inhibition, inactive:
O=C(Cc1ccccc1)Nc1ccc(NC(=O)c2ccccc2)c(Cl)c1 -1.87%
CCCN1CCN(C2CCCCC2NS(=O)(=O)c2ccc(Cl)cc2)CC1 (centres undefined) 11.2%
CC(=O)c1ccc(N=C2SCCCN2C(=O)C2CCCCC2)cc1 -2.64%
COc1ccc(-c2cc3nc(-c4ccccc4)cc(N4CCCC(O)C4)n3n2)cc1 (centres undefined) 2.53%
Clc1ccccc1N1CCN(c2ncnc3nc[nH]c23)CC1 -0.597%
CCOCCCn1c(SCC(=O)Nc2cc(OC)ccc2OC)nc2ccccc2c1=O -3.62%
CC(=O)c1ccc2c(c1)c1ccccc1n2CC(C)C -0.0624%
Cc1ccc(NC(=O)CS(=O)Cc2nc(-c3ccc(C)cc3)oc2C)cc1 (centres undefined) -2.57%
CCOc1cc(C(=S)N2CCOCC2)ccc1OC(=O)c1cccc(C)c1 -3.23%
Cc1nc2ncccn2c1-c1csc(Nc2ccc(S(N)(=O)=O)cc2)n1 -3.4%
Cc1ccc(Nc2nc(Cl)c(C=O)s2)cc1 -3.05%
Cc1ccc(NS(=O)(=O)c2c(C)nc3sccn3c2=O)c(C)c1 -2.66%
O=S(=O)(NCC(c1cccnc1)N1CCOCC1)c1ccccc1 (centres undefined) -1.68%
CC(=O)n1cc(/C=N/NC(=O)c2ccc([N+](=O)[O-])cc2)c2ccccc21 -2.83%
C=CCn1c(C)cc(C(=O)COC(=O)/C=C/c2cccc(OC)c2)c1C -2.92%
O=C(O)CCCC(=O)NCCCCc1ccccc1 -1.53%
CCOc1ccc(C(=O)NCCO)cc1 -1.33%
Cc1nc(NC2CCCCC2)c2nnn(Cc3ccccc3Cl)c2n1 -0.678%
Cc1ccc(C2=NS(=O)(=O)N(C)C(C(=O)NC3CCCC3)=C2)cc1 -1.27%
C=CCNC(=S)NCC=C -0.446%
Cn1c(CN2CCCC2)nc2cc(NC(=O)COc3ccccc3)ccc21 -2.79%
CC(/C=C1\SC(=S)N(CCCC(=O)Nc2ccc(C(=O)O)cc2)C1=O)=C\c1ccccc1 -2.46%
O=S(=O)(/N=C(/c1ccccc1)N1CCOCC1)c1ccc(F)cc1F -0.111%
O=C(CN(c1ccccc1F)S(=O)(=O)c1ccccc1)Nc1ccc2c(c1)OCCO2 -3.45%
COc1cccc(C(=O)NCc2ccc3[nH]c(C)cc3c2)c1 -1.27%
Cc1nc(C(=O)N2CCC(n3nccc3NC(=O)Nc3ccccc3Cl)CC2)cs1 -2.57%
O=C(CNC(=O)c1ccc(Br)o1)NNC(=O)c1ccccc1 -1.22%
O=C(Nc1ccc(NC(=O)c2ccco2)c(Cl)c1)c1ccccc1 -0.468%
CCOC(=O)C1=C(C)N(Cc2ccccc2)C(=O)NC1c1ccc(OC)cc1 (centres undefined) -1.56%
CCN1CCN(C(c2ccccc2)c2nnnn2Cc2ccc3c(c2)OCO3)CC1 (centres undefined) 2.01%
CCNC(=S)NNC(=O)c1ccncc1 -1.76%
COc1ncnc(NS(=O)(=O)c2ccc(N)cc2)c1OC 0.555%
COc1ccc(Cc2nnc(Nc3ccc(C)cc3)o2)cc1OC -0.266%
CCOc1cc(/C=N/Nc2cc(C)nc3ccc(C)cc23)ccc1O -1.72%
COc1cccc(NC(=O)CSc2nc3ncc(Br)cc3[nH]2)c1 -0.495%
CSCC[C@H](NC(=O)[C@H](Cc1ccccc1)n1c(=O)[nH]c2ccccc2c1=O)C(=O)N1CCC[C@H]1C(=O)O -1.26%
CCC1(CC)NC(=O)N(CC(=O)OCC(=O)c2cc(C)c(C)cc2C)C1=O -1.52%
Cc1cc(N2C(=O)C(O)=C(C(=O)c3ccco3)C2c2ccc(Cl)cc2)no1 (centres undefined) -3.05%
CCN(c1ccccc1)S(=O)(=O)c1ccc(NC(=O)c2ccco2)cc1 -2.76%
